We go through nine compounds from PubChem BioAssay (NCI).

Test in all cases: NCI-60 one-dose screen, 48 h (100 = growth as untreated, 0 = no growth, -100 = all killed)
What all share (conditions): 10 µM unless noted

Assay [1] relates to SR leukemia.
Assay [2] concerns RPMI-8226 leukemia.
Assay [3] concerns OVCAR-8 ovarian.
Assay [4] concerns OVCAR-5 ovarian.
Assay [5] concerns OVCAR-4 ovarian.
The subject of assay [6] is SK-OV-3 ovarian.
Assay [7] deals with IGROV1 ovarian.
In assay [8] the test system is OVCAR-3 ovarian.
The subject of assay [9] is HS 578T breast.
Assay [10] has as its system NCI/ADR-RES ovarian.
Assay [11] concerns T-47D breast.
The subject of assay [12] is MDA-MB-435 melanoma.
Assay [13] deals with SW-620 colon.
The test system of assay [14] is MCF7 breast.
The subject of assay [15] is HCT-116 colon.
Assay [16] concerns HCC-2998 colon.
Assay [17] deals with KM12 colon.
The test system of assay [18] is BT-549 breast.

About 83,000 compounds went through this panel and 20% of them were active in at least one assay; those are over-represented in the sample as a whole.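 Treatment: one concentration, 48 hours, 96-well format. Scoring: percent growth, with anything below 10 considered active.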 Values without a mark were called inactive. Calls of active or inactive are those of the source.

With `COc1cc(/C=N/N(C)C)ccc1O`, the growth in assay [1] is 93%; in assay [2] it was 92.4%; in assay [3], 96.1%; in [4] it was 106%; in assay [5], 115%; in [6], 97.1%. Besides, the growth in assay [7] is 104%; in assay [8], 109%; in assay [9] it was 87.3%; in [10], 107%; in [11], 94.4%; in assay [12] it was 106%. The growth in assay [13] was 90.7%; in assay [14], 98.4%; in assay [15] it was 101%; in assay [16], 107%; in assay [17], 103%.
Regarding `O=c1c(/C=C/c2ccco2)nnc(SCCN2CCOCC2)n1/N=C/c1ccc([N+](=O)[O-])cc1`, the growth in [1] was 33.6%; in assay [2] it was 67%; in assay [3] it was 94%; in [4], 103%; in assay [5], 97.2%; in assay [6], 95%. Moreover, the growth in [7] is 82.8%; in assay [8], 108%; in assay [9], 96.9%; in [10] it was 101%; in [11], 68.2%; in assay [18], 94.6%. Moreover, the growth in assay [12] is 97.4%; in assay [13], 104%; in assay [14] it was 31%; in assay [15], 95%; in assay [16] it was 93.1%; in [17] it was 92%.
For `COC(=O)C12C3C(=O)N(c4ccc(OC)cc4)C(=O)C3C(c3cn(-c4ccccc4)nc3C)N1[C@H](c1cn(-c3ccccc3)nc1C)[C@@H]1C(=O)N(c3ccc(OC)cc3)C(=O)[C@@H]12` (stereo partly drawn), the growth in assay [1] is 91%; in [2], 106%; in assay [3] it was 99%; in assay [4], 103%; in [5], 108%; in assay [6], 101%. For the same compound, the growth in [7] was 107%; in assay [8], 104%; in assay [9] it was 106%; in [10] it was 97.4%; in [11] it was 102%; in assay [18] it was 113%. Further, the growth in assay [12] is 102%; in assay [13], 100%; in assay [14], 102%; in assay [15] it was 104%; in assay [17] it was 106%.
As to `COc1cc(NCCCCCN=C(N)NC(N)=NC(C)C)c2ncccc2c1`, the growth was 46.3% in [1]; 37.6% in [2]; 23.8% in assay [3]; 71.5% in assay [4]; -16.7% (active) in assay [5]; 83.3% in assay [6]. In addition, the growth in assay [7] was -13.1% (active); in assay [8] it was -39.8% (active); in assay [9], 64%; in assay [10] it was 99.5%; in [11] it was 24.6%; in assay [12] it was 69.2%. In addition, the growth is 25.2% in assay [13]; -91.6% (active) in [14]; -4.52% (active) in assay [15]; 11% in assay [16]; 3.06% (active) in assay [17].
As for `CC(C)[C@H]1COC(=O)N1[C@@H]1C(=O)N([C@@H](CCC(=O)N2CCN(C3CCCC3)CC2)C(=O)N[C@@H]2CCCc3ccccc32)[C@@H]1/C=C/c1cccc(Br)c1`, the growth was -18.9% (active) in assay [1]; 14.6% in [2]; 62.1% in assay [3]; 88.2% in [4]; 53.9% in [5]; 52.7% in [6]. Moreover, the growth is 32% in assay [7]; 45.1% in assay [8]; 51.9% in assay [9]; 53% in [10]; 39.9% in [11]; 30.2% in assay [12]. The growth in assay [13] is 45.2%; in assay [14], 23%; in assay [15], 14.3%; in assay [16], 30.8%; in [17] it was 35.6%.
On to `CC1=NNC(=O)C1C` (stereo not drawn), for which the growth was 121% in assay [1]; 73.1% in [2]; 83.3% in assay [3]; 122% in [4]; 128% in assay [5]; 101% in assay [6]. For the same compound, the growth is 106% in assay [7]; 109% in assay [8]; 90.8% in assay [9]; 105% in assay [10]; 104% in assay [11]; 284% in assay [18]. Besides, the growth in assay [12] was 104%; in [13], 98%; in [14], 104%; in [15] it was 84.2%; in assay [16], 103%; in [17], 102%.
For the compound `O=C1c2cc3c(cc2-c2c1c1cc(F)c(F)cc1c(=O)n2C[C@H](O)CO)OCO3`, the growth is -16.5% (active) in assay [1]; -0.801% (active) in assay [2]; 4.44% (active) in assay [3]; 4.09% (active) in assay [4]; 7.88% (active) in [5]; -4.97% (active) in [6]. Besides, the growth was 8.38% (active) in assay [7]; -8.12% (active) in assay [8]; 42.1% in assay [9]; -17% (active) in assay [10]; -9.55% (active) in assay [11]; 0.808% (active) in assay [18]. Besides, the growth in [12] was -11% (active); in assay [13], 11.7%; in assay [14], 3.86% (active); in [15], 3.5% (active); in assay [16], 10.7%; in [17], 5.01% (active).
As for `Nc1nc2c(c3ncccc13)C(c1ccc(Cl)c(Cl)c1)Cc1ncccc1-2` (stereo not drawn), the growth in assay [1] is 0.136% (active); in assay [2], 15.8%; in assay [3] it was 34.2%; in assay [4] it was 81.3%; in assay [5] it was 67.6%; in assay [6], 19.7%. In addition, the growth is 50.8% in [7]; -8.92% (active) in assay [8]; 31.5% in assay [9]; 4% (active) in assay [10]; 16% in assay [11]; 31.1% in assay [18]. Further, the growth is 6.95% (active) in [12]; 21.7% in assay [13]; 12.2% in assay [14]; 18.4% in [15]; 41.7% in assay [16]; 21.5% in assay [17].
In the case of `COc1ccc(Cl)cc1Nc1nc(C(F)(F)F)ccc1C(=O)N/N=C/c1cccnc1`, the growth in [1] was 25.1%; in assay [2] it was 32.5%; in assay [3] it was 42%; in assay [4] it was 57%; in assay [5], 29.7%; in assay [6], 53.9%. In addition, the growth in [7] is 40.3%; in assay [8], 29.3%; in assay [9], 59.6%; in assay [10], 41.8%; in [11] it was 46.9%; in assay [18] it was 47.1%. The growth in assay [12] was 58.4%; in assay [13], 47.5%; in assay [14] it was 33.3%; in assay [15], 43.2%; in [16] it was 53.6%; in assay [17], 59.5%.
